In PubChem BioAssay (NCATS):
Where “and” joins values, the source holds several entries; their conditions need not be identical. Equal entries are not always repeated. Inconclusive results are not listed. Entries that show only a call come without a potency. Calls of active or inactive are those of the source. Unless noted, the call rests on the fitted dose curve; in most records, active means well fitted curve in the direction sought with a large enough effect; inconclusive means small, poorly fitted or top-dose-only effect, or another doubt; inactive means no such curve, though single readings can be large; an effect the other way counts as inactive or inconclusive.

Key:
[1] = Cell Viability - H-4-II-E (AID 543);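 further: cells exposed to compound for 40 hours; nearly all actives have a fitted effect of over 35% in size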
Outline: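 Cells seeded at 1500 per well and rested 5 hr; compounds added; 40 hr incubation at 37 °C; CellTiter-Glo added, 20 min at room temperature; luminescence read. Hill-equation fits gave AC50.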

[2] = Cell Viability - Renal Proximal Tubule (AID 545);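 further: cells exposed to compound for 40 hours; nearly all actives have a fitted effect of over 40% in size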
Outline: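 Rat kidney proximal tubule cells, freshly isolated; 1000 cells/well, 5 hr settle, compound 40 hr 37 °C. CellTiter-Glo 20 min RT, luminescence read. AC50 by standard Hill fit.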

[3] = Cellular Toxicity (caspase-3) Hek293 (AID 664); settings: HEK293 caspase-3 activation, DMSO = 0%, 100 µM tamoxifen = 100%; at 92.2 µM (top of the series);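 further: cells exposed to compound for 16 h at 37 °C before readout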
Outline: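 qHTS, HEK293 (human embryonic kidney), 16 h cpd exposure in complete medium. Caspase-3/7 activation = luminescence increase; normalized to DMSO/100 uM tamoxifen; Hill-fit AC50.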

[4] = Cell Viability - LYMP2-003 (AID 965);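 further: cells exposed to compounds for 24 h before reading; nearly all actives have a fitted effect of over 50% in size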
Outline: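 CellTiter-Glo luminescence (cellular ATP) after 24 h compound exposure at 37 C in complete medium; 2500 cells/well, 5 h settling beforehand. Concentration-response fitted to standard Hill equation for AC50. Tetraoctylammonium bromide served as positive control.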

[5] = Cell Viability - LYMP2-009 (AID 968); further: nearly all actives have a fitted effect of over 55% in size
[6] = Cell Viability - LYMP2-013 (AID 970); further: nearly all actives have a fitted effect of over 55% in size
Outline: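 Cytotoxicity is scored as a concentration-dependent drop in intracellular ATP in human lymphoblastoid cells after 24 hr compound exposure at 37 C. ATP is quantified by luciferase luminescence, and AC50 values come from Hill-equation modeling.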

[7] = Cell Viability - LYMP2-019 (AID 973); further: nearly all actives have a fitted effect of over 55% in size
Outline: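 Cytotoxicity is scored as a concentration-dependent drop in cellular ATP after cells (2500/well) receive compound for 24 hr at 37 C. Tetraoctylammonium bromide serves as positive control.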

[8] = Cell Viability - LYMP2-025 (AID 976)
Outline: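 Acute cytotoxicity is scored as a concentration-dependent fall in intracellular ATP, measured by luciferase luminescence, in human lymphoblastoid LYMP2-025 cells exposed to compound for 24 hours at 37 C. AC50 values come from standard Hill fits.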

[9] = Cell Viability - LYMP2-002 (AID 977)
Outline: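 Human lymphoblastoid cells (2500/well) in complete medium were preincubated 5 hr at 37 C, then exposed to compounds for 24 hr at 37 C. Intracellular ATP was read by CellTiter-Glo luminescence; AC50 came from Hill-equation concentration-response fits.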

[10] = Cell Viability - LYMP2-006 (AID 978); further: nearly all actives have a fitted effect of over 60% in size
Outline: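 qHTS, 1536-well; 2500 cells/well, 5 hr 37 C; cpd 24 hr 37 C; CellTiter-Glo 30 min RT; luminescence. Tetraoctylammonium bromide pos. ctrl. AC50 via Hill eqn.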

[11] = Cell Viability - LYMP2-008 (AID 980); further: nearly all actives have a fitted effect of over 60% in size
Outline: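 Cells seeded at 2500/well and rested 5 hr at 37 C; compounds added over a concentration range and incubated 24 hr at 37 C; CellTiter-Glo added, 30 min at room temperature; luminescence read and AC50 fitted with Hill model.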

[12] = Cell Viability - LYMP2-012 (AID 982);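 further: cellular ATP by luciferase luminescence where a drop means cytotoxicity; cells exposed to compound for one day before reading; nearly all actives have a fitted effect of over 55% in size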
[13] = Cell Viability - LYMP2-020 (AID 986); further: nearly all actives have a fitted effect of over 55% in size
Outline: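 Seed 2500 cells per well and incubate 5 hr at 37 C. Add compounds at a concentration series and incubate 24 hr at 37 C. Add CellTiter-Glo, wait 30 min at RT, read luminescence, and fit a Hill curve for AC50.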

[14] = Cell Viability - LYMP2-022 (AID 987); further: nearly all actives have a fitted effect of over 55% in size
Outline: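 Cells were seeded at 2500 per well, rested 5 hr at 37 C, and treated with titrated compounds for 24 hr at 37 C. Cellular ATP was then quantified by luciferase luminescence, and AC50 values were derived from Hill-modelled concentration-response curves.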

[15] = Cell Viability - LYMP2-026 (AID 989); further: nearly all actives have a fitted effect of over 50% in size
Outline: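 Cells are seeded at 2500 per well and held 5 hr at 37 C. Compounds are added in concentration series for 24 hr, then CellTiter-Glo reagent is applied and luminescence read.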

[16] = Cell Viability - LYMP1-002 - Assay at 40 hr (AID 994); further: nearly all actives have a fitted effect of over 60% in size
Outline: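 Cells are plated at 2500 per well and rested 5 hr at 37 C. Compounds are added and incubated 40 hr at 37 C. CellTiter-Glo reagent is added for 30 min at room temperature before luminescence is read.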

[17] = qHTS assay for small molecule agonists of retinoid X receptor alpha signaling (AID 588544; calls by dose curve); settings: HEK293T RXRa-UAS-bla, beta-lactamase reporter, 18 h; 530 nm emission
[18] = target: Retinoic acid receptor RXR-alpha (Homo sapiens) (UniProt P19793); assay: as above
Chain of Retinoic acid receptor RXR-alpha (Homo sapiens) (P19793 whole entry, looked up): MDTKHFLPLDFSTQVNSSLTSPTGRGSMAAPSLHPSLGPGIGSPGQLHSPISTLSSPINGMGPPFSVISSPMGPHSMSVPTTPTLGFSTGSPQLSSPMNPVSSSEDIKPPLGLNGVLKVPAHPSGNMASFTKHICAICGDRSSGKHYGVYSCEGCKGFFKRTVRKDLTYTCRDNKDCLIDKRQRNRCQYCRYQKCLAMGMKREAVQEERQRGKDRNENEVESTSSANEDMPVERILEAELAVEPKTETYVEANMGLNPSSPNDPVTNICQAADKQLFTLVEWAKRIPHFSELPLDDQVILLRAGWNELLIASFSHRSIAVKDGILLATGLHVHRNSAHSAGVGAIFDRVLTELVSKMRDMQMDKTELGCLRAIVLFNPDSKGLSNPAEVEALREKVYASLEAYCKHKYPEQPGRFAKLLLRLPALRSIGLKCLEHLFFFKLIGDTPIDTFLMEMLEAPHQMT

[19] = target: Tumor necrosis factor (Homo sapiens) (UniProt P01375); assay: qHTS assay to identify small molecules that stimulate Tumor Necrosis Factor-alpha (TNF-alpha) secretion (AID 651757; active means well fitted curve in the direction sought with a large enough effect in the signal ratio; the % refers to the signal ratio)
Chain of Tumor necrosis factor (Homo sapiens) (P01375 whole entry, looked up): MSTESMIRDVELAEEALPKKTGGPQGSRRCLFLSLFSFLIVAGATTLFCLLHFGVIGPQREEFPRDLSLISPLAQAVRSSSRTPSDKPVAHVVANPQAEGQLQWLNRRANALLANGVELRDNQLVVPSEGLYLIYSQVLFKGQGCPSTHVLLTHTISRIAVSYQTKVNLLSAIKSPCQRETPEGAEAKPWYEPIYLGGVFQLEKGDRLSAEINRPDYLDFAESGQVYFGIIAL
Outline: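 Human monocytic THP-1 cells are plated, treated with compound and held at 37 C for 17 hrs. Labeled anti-TNF-alpha antibody mixture is then added; after 3 hr at room temperature, TR-FRET signal reports secreted TNF-alpha.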

[20] = Cell Viability - SH-SY5Y (AID 544); settings: SH-SY5Y neuroblastoma cell viability; viability change, negative = cytotoxic: at 92.2 µM (top of the series)
Outline: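 Cells were plated at 1500 per well and allowed 5 hr at 37 °C. Compounds were added across a concentration range and incubated 40 hr at 37 °C. CellTiter-Glo was added for 20 min at room temperature before luminescence reading.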

SMILES	Potency [1]	outcome [2]	caspase-3 activation [3]	Potency [4]	Potency [5]	Potency [6]	Potency [7]	Potency [8]	Potency [9]	Potency [10]	Potency [11]	Potency [12]	Potency [13]	Potency [14]	Potency [15]	Potency [16]	max response [17]	outcome [18]	outcome [19]	Potency [20]
CNC(=O)O/N=C/C(C)(C)S(C)=O (centres undefined)	inactive	inactive	-2.67% (inactive)	inactive	inactive	inactive	inactive	inactive	inactive	inactive	inactive	inactive	inactive	inactive	inactive	inactive	-20.3% and 7.58%	inactive	inactive	–
C=CCOCC1CO1 (centres undefined)	inactive	inactive	2.83% (inactive)	inactive	inactive	inactive	inactive	inactive	inactive	inactive	inactive	inactive	inactive	inactive	inactive	inactive	1.34%	inactive	inactive	inactive
C=C(Cl)CCl	inactive	inactive	0.722% (inactive)	inactive	inactive	inactive	inactive	inactive	inactive	inactive	inactive	inactive	inactive	inactive	inactive	inactive	-8.31%	inactive	inactive	inactive
O=[N+]([O-])c1ccccc1O	inactive	inactive	-0.522% (inactive)	inactive	inactive	inactive	inactive	inactive	inactive	inactive	inactive	inactive	inactive	inactive	inactive	inactive	-4.21%	inactive	inactive	inactive
Clc1cc(Cl)c(Cl)c(Cl)c1	inactive	inactive	-0.644% (inactive)	inactive	inactive	inactive	inactive	inactive	inactive	inactive	inactive	inactive	inactive	inactive	inactive	inactive	0.707%	inactive	inactive	inactive
CCC#N	inactive	inactive	-0.76% (inactive)	inactive	inactive	inactive	inactive	inactive	inactive	inactive	inactive	inactive	inactive	inactive	inactive	inactive	3.48%	inactive	inactive	inactive
N#CC(O)c1ccccc1 (centres undefined)	inactive	inactive	0.0339% (inactive)	inactive	inactive	inactive	inactive	inactive	inactive	inactive	inactive	inactive	inactive	inactive	inactive	inactive	-0.409%	inactive	inactive	inactive
